LDHA inh: blocks human lactate dehydrogenase A; AID 1347041; P00338; hit rate 0.15% among 480,000; purified LDHA, NADH/diaphorase-resazurin fluorescence; hits give low values; activity change, % (values are at about 110 or 230 µM); in the data active means activity change below about -30%; inconclusive means mostly about -25% to -30%;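 further: plate controls were DMSO wells for no effect and wells without enzyme for full effect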
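Human LDH5 (2 nM) was incubated with 0.06 mM NADH and 0.2 mM pyruvate for 5 min at room temperature in Tris pH 7.4. Remaining NADH was coupled through diaphorase/resazurin, and resorufin fluorescence was read at 0 and 20 min.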
Gal4-VP16 FLuc: Gal4-VP16 reporter inhibition counter-screen; Drosophila S2 Gal4-VP16 UAS-luciferase, luminescence, 20 h; Potency, µM (doses to about 53.6 µM), without a hit: at the highest dose activity, negative = inhibition, most hits filed as inhibitors; hit rate 3.5% among 310,000; AID 2546;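 further: Gal4-VP16 expression switched on by copper sulfate through the metallothionein promoter; potency means the concentration at half of the fitted maximal effect; nearly all actives have a fitted effect of over 50% in size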
RORgamma inh: blocks mouse ROR gamma transcriptional activity; P51450; Drosophila S2 Gal4-RORgamma UAS-luciferase reporter, 20 h; Potency, µM (doses to about 53.6 µM), inactives show at the top dose activity change, negative = inhibition, usual class: inhibitors; hit rate 5.4% among 310,000; AID 2551; further: potency means the concentration at half of the fitted maximal effect; nearly all actives have a fitted effect of over 60% in size
Target sequence (P51450 whole entry, looked up, the tested form may be a part): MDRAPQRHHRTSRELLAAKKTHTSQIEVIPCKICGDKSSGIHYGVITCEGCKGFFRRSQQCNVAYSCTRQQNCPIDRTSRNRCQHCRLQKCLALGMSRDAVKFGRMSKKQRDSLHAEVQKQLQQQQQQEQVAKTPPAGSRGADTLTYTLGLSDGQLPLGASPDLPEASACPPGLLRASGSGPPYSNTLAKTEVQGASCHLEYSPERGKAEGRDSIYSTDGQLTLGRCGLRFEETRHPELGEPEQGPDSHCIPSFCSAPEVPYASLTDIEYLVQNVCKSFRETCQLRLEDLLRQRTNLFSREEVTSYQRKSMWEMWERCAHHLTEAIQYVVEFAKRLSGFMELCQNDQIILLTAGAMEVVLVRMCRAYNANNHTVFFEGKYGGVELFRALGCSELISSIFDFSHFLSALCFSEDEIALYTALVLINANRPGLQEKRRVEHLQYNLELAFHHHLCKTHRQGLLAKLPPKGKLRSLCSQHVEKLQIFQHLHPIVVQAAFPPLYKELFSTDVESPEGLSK
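Stable Schneider cell line, Gal4 DNA-binding domain fused to ROR gamma, UAS-luciferase. Cmpd 1 hr RT → CuSO4 700 uM final → 20 hr RT → luciferase reagent 10 min → luminescence.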
DT40 TDP1 no CPT: qHTS for Inhibitors of human tyrosyl-DNA phosphodiesterase 1 (TDP1): qHTS in cells in absence of CPT | hit rate 15% among 420,000 | Potency, µM (series often up to 46.2 µM), inactives show top-dose activity change, negative = growth inhibition, actives largely listed as inhibitors | DT40 Tdp1-/- hTDP1 cells, no CPT, ATP luminescence, 48 h; further: potency means the concentration at half of the fitted maximal effect; nearly all actives have a fitted effect of over 55% in size
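Camptothecin absent (DMSO only). Human TDP1-complemented DT40 knockout cells, 400 cells/well, 37 °C for minimum 48 hr; ATP measured via CellTiter-Glo, 30 min dark incubation, luminescence.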
DT40 TDP1 CPT: DT40-hTDP1 cell growth loss with CPT; chicken DT40 Tdp1-/-;hTDP1 cells + 20 nM CPT, ATP luminescence, 48 h; hit rate 12% among 420,000; AID 686979; Potency, µM (doses to about 46.2 µM), for the others: at the top dose activity change, negative = growth inhibition, actives largely listed as inhibitors; further: potency means the concentration at half of the fitted maximal effect; nearly all actives have a fitted effect of over 55% in size
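Chicken DT40 Tdp1-/- cells stably complemented with human TDP1 were seeded at 400 cells/well in medium containing 20 nM camptothecin, exposed to pin-transferred compounds, and grown at 37 °C for at least 48 hr. Viability was read as ATP luminescence.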
IL-1B inflam inh: inhibitors of inflammasome signaling (IL-1 beta secretion); AID 743279; hit rate 4.7% among 360,000; THP-1 LPS/ATP IL-1B secretion, AlphaLISA, 16 h; hits give low values; activity change, % at 57.5 µM; in the data active means activity change below about -50%; inconclusive means mostly about -30% to -49%
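Secreted IL-1B measured by AlphaLISA bead assay after 16 h compound exposure of THP-1 cells; compounds (final up to 57.5 uM) added 1 h before LPS (250 ng/mL) and ATP (1.25 mM) stimulation; lower signal means less secretion.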
An asterisk follows results filed as active; ? = inconclusive; nt = no result given; [ ] = remark or other dose. Most compounds without a hit are left out; they make up all but 18% or so of the library. Unless noted, the call rests on the fitted dose curve; in most records, active means well fitted curve in the direction sought with a large enough effect; inconclusive means small, poorly fitted or top-dose-only effect, or another doubt; inactive means no such curve, though single readings can be large; an effect the other way counts as inactive or inconclusive. Unless noted, on the % scale 0 is the no-effect control and ±100 the full control effect.

SMILES	LDHA inh	Gal4-VP16 FLuc	RORgamma inh	DT40 TDP1 no CPT	DT40 TDP1 CPT	IL-1B inflam inh
COC(=O)/C(=C\c1ccc(O)cc1)c1nc2ccccc2[nH]1	-1	24%	8%	?	?	-6
Cc1onc(-c2ccccc2)c1C(=O)N/N=C/c1ccccc1OC(C)C	-2	-19%	?	-22%	-22%	?
O/N=C1/CCc2cccc3cccc1c23	1	1%	38%	-8%	15%	16
COc1ccc(-n2cc(CN(C)CCO)c(-c3cccc(F)c3)n2)cc1	6	-20%	11%	?	-26%	-30
Cc1ccc(Cc2c(C3CCCCC3)nc3c(C)cc(Br)cn23)cc1	9	nt	nt	-18%	?	37
C=CCCCCCCCCc1nc(SCC(=O)O)n[nH]1	-11	0%	1%	-3%	14%	15
CCCC(C)C(=O)Nc1ccc(-c2nc3ccccc3o2)cc1 (stereo not drawn)	3	nt	nt	nt	nt	nt
CC1=NOC(=O)/C1=C\c1ccc2c(c1)OCO2	-4	3%	3%	15µM*	?	-96*
CCN1C(=O)[C@H]2[C@@H](c3ccc(C)cc3)N3C(=O)N(c4ccc(C)cc4)C(=O)[C@@]3(CC)[C@H]2C1=O	-8	nt	nt	-16%	-6%	4
CC(C)Cn1c(O)c(/C=C2\C=NN=C2c2ccccc2)sc1=S	0	?	?	?	?	-89*
S=c1sc2c(Cl)ncnc2n1-c1ccccc1	0	?	?	10µM*	16µM*	-96*
CCCCn1cnc2c([nH]c3ccccc32)c1=O	-3	-4%	25%	-19%	1%	-11
COc1ccccc1NC(=O)COc1cc(O)c2c(=O)cc(-c3ccccc3)oc2c1	-2	nt	nt	nt	nt	nt
CCOc1ccc(N(C(C)C(=O)NCCSc2ccc(Cl)cc2)S(C)(=O)=O)cc1 (stereo not drawn)	3	nt	nt	26µM*	16µM*	nt
COc1cccc(-c2cncnc2NCCc2c[nH]c3ccc(OC)cc23)c1	nt	?	-13%	21µM*	23µM*	nt
O=C(C1CC1)N1CCc2cc(Br)c(S(=O)(=O)N3CCCCCC3)cc21	-5	nt	nt	?	16µM*	12
COc1ccc(-c2c(C)oc3cc(OCC(=O)Nc4ccccc4OC)ccc3c2=O)cc1	-10	nt	nt	nt	nt	nt
CCCCCCCCS(=O)(=O)CCCCO	-6	nt	nt	nt	nt	nt
CSc1cccc(NC(=O)Cn2c3ncccc3c(=O)n2-c2ccc(C)cc2)c1	2	nt	nt	16µM*	?	nt
CC(=O)Nc1ccccc1-c1nc2ccc(C(=O)N3CCN(c4cc(C)ccc4C)CC3)cc2[nH]c1=O	-1	3%	11%	15µM*	?	-4
CN(C)S(=O)(=O)c1ccc(C(=O)Nc2ccc(S(=O)(=O)NC3=NCCCCC3)cc2)cc1	-8	3%	-3%	-4%	-16%	8
Cn1nc(C(=O)Nc2cc(-c3cccc(F)c3)no2)c2c1-c1ccccc1OC2	-1	nt	nt	nt	nt	nt
Cc1c(C2CC(=O)N(c3ccccc3)C2=O)[nH]n(-c2ccccc2)c1=O (stereo not drawn)	2	4%	?	?	16µM*	7
CCOC(=O)c1cnc2ccc(C)cc2c1Sc1ccccc1	2	-4%	-33%	26µM*	?	9
O=C(O/N=C\c1ccc(N2CCCCC2)c([N+](=O)[O-])c1)c1ccc(Cl)cc1Cl	-1	5%	15%	-24%	?	-1
SMILES	LDHA inh	Gal4-VP16 FLuc	RORgamma inh	DT40 TDP1 no CPT	DT40 TDP1 CPT	IL-1B inflam inh
Cc1ccc(NC(=O)c2cc(-c3ccccc3)n[nH]2)cc1	-4	29%	0%	15%	-12%	-75*
CCN(c1ccccc1)S(=O)(=O)c1ccc(Cl)c(NC(=O)CNC(C)c2ccccc2)c1 (stereo not drawn)	3	nt	nt	?	21µM*	-10
Cc1ccc(C)c(Nc2nn3c(=O)c4ccc(C(=O)NCCC5=CCCCC5)cc4nc3s2)c1	-1	nt	nt	7.3µM*	6.5µM*	nt
CCN(Cc1ccccc1)C(=O)Cn1c(=O)n(-c2ccc(Cl)cc2)c(=O)c2c(C)c(C)sc21	-3	nt	nt	18µM*	3.7µM*	nt
CCn1c2ccc(C)cc2c2nnc(SCCN3CCOCC3)nc21	1	-5%	-27%	21µM*	?	-64*
CCOP(=O)(OCC)c1nc(-c2ccco2)oc1NCc1ccccc1	10	nt	nt	nt	nt	nt
CC(=NO)c1ccc2c(c1)C(=NO)c1ccccc1-2	23	nt	nt	21µM*	16µM*	-9
COc1ccc(-c2nc(CSCC(=O)NCc3ccccc3Cl)c(C)o2)cc1OC	-8	nt	nt	?	?	nt
CCCCc1cc(=O)oc2cc(OCC(=O)c3ccc(OC)cc3)ccc12	16	nt	nt	nt	nt	nt
COCCn1c(C2CC(=O)N(c3cc(Cl)ccc3OC)C2)nc2ccccc21 (stereo not drawn)	-4	nt	nt	nt	nt	nt
CC(=O)CC1N(S(=O)(=O)c2ccc(C)cc2)c2ccccc2N1S(=O)(=O)c1ccc(C)cc1	0	nt	nt	7%	19%	0
CC(C)Cn1c(SCC(=O)O)nnc1-c1cccc(S(=O)(=O)N2CCOCC2)c1	-2	nt	nt	22%	-14%	0
Nc1nc(CN2CCCCCC2)nc(Nc2ccccc2)n1	-4	-1%[0.365 µM]	-30%	-13%	-1%	2
O=C(CC1SC(=Nc2ccccc2)N(Cc2ccccn2)C1=O)Nc1ccc(Br)cc1 (stereo not drawn)	2	-7%	?	10µM*	16µM*	?
Cc1cccc(NC(=S)NCCN2CCOCC2)c1C	-6	1%	?	1%	-1%	7
COc1cnc(-c2ccccn2)nc1Sc1ccc(F)cc1	-14	3.5µM*	-29%	0.52µM*	0.58µM*	1
O=C(Nc1ccc(Oc2ccccc2)nc1)C1CCCCN1Cc1ccco1 (stereo not drawn)	-5	4%	44%	4.1µM*	4.1µM*	40
O=S(=O)(c1ccc(Cl)cc1)N1c2ccccc2Oc2nc3ccccc3nc21	-7	3%	40%	16µM*	23µM*	5
CCn1c(=O)c2sc(N3CCCC3)nc2n(CC(=O)Nc2cc(F)ccc2C)c1=O	2	nt	nt	nt	nt	nt
CC(C)c1nn2c(=O)cc(CSc3n[nH]c(-c4ccccc4F)n3)nc2s1	-9	nt	nt	nt	nt	nt
CC1(C)CC2CC(C)(CN2S(=O)(=O)c2ccc(F)cc2F)C1 (stereo not drawn)	-2	nt	nt	5.8µM*	?	14
OCC1OC([S-])[C@H](O)C(O)C1O.[Au+] (stereo partly drawn)	nt	6.3µM*	-9%	nt	nt	nt
